In all, about 370,000 compounds went through this assay and about 620 (0.17%) were called active. The full list was thinned out, with actives kept by preference. Unmarked numbers belong to inactive results.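 How the source made its calls: active means inhibition above the mean inhibition of all tested compounds plus 3 SD, set per campaign (cut at about 52% in these data); inactive means the rest.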

For the experiment, the target named is Nuclear receptor coactivator 2 (Homo sapiens) (UniProt Q15596). As to the kind of experiment: decrease of SRC2 fusion reporter luminescence – cell-based, SRC2 inhibitor project, primary screen (AID 651957).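 Further: 0% = DMSO treated cells and 100% = cells given Gossypol at 36 µM.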 Particulars: HEK293 GAL4-SRC2 luciferase reporter, at 9 µM, stronger effect = higher value. In general terms: Reporter assays use an easily measured gene product as a stand-in for the process of interest.
Chain of Nuclear receptor coactivator 2 (Homo sapiens) (Q15596 whole entry, looked up, the tested form may be a part): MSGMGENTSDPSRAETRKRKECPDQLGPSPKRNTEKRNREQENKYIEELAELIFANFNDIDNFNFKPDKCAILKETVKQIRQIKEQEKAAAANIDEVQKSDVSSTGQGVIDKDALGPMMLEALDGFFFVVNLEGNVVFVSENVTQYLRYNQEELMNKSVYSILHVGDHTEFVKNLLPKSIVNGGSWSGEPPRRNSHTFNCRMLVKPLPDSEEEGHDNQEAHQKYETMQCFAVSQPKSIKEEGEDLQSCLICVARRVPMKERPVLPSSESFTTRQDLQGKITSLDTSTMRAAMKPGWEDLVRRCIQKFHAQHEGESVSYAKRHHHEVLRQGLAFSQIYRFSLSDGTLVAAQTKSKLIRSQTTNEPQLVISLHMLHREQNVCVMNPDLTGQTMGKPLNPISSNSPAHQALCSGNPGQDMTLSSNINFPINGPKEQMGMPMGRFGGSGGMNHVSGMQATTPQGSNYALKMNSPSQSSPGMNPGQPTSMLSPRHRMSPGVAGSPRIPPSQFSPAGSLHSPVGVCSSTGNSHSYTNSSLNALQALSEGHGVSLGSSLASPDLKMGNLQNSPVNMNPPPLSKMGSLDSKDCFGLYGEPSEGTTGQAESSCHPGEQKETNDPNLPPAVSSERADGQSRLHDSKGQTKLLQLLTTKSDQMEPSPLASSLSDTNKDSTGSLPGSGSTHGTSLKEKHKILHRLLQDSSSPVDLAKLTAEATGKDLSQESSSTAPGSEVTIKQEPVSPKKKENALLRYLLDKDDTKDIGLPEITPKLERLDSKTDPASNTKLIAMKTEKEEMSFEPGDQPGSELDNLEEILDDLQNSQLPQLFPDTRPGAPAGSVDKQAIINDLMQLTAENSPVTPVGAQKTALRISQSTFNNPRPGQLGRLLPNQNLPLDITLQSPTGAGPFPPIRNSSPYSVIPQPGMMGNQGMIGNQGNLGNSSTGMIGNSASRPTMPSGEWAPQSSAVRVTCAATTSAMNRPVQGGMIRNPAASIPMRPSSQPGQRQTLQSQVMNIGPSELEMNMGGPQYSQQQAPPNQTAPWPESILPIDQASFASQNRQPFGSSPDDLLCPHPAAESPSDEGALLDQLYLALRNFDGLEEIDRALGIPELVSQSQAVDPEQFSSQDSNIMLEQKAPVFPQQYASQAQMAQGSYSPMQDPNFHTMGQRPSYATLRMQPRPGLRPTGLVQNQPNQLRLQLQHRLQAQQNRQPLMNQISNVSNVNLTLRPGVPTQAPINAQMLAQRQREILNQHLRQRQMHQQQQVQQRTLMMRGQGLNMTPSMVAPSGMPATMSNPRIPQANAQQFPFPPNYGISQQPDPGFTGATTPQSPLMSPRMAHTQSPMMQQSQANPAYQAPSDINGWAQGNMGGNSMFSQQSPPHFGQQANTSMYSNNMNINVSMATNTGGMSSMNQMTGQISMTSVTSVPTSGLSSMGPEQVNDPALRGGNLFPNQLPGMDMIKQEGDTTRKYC
As to `CC1(C)CC2CC(C)(CN2c2ncnc3ccc(Br)cc23)C1` (stereo not given), the inhibition was 17.4%.

For the compound `CC(C)(C)c1ccc(CSc2nnc(-c3cccs3)o2)cc1`, the inhibition was -21.4%.

`N#C/C(=C/c1ccc(Cl)cc1)NC(=O)c1ccccc1`: the inhibition was -29%.

In the case of `COc1ccc(S(=O)(=O)NCC(=O)NCc2cc(=O)n(C)c(=O)n2C)cc1F`, the inhibition is -9.55%.

Regarding `O=C(NCc1ccccc1)[C@H]1CCCN1C(=O)[C@H]1CCCN1C(=O)N1CCOCC1`, the inhibition was 3.99%.

As to `NNC(=O)C1CC(O)CN1S(=O)(=O)c1ccc(Cl)cc1` (stereo not given), the inhibition is 23.4%.

Consider `O=C1NC(c2ccccc2)Oc2ccccc21` (stereo not given), for which the inhibition is -0.1%.

Consider `O=C(NCc1ccc2c(c1)OCO2)c1cc2c(s1)CS(=O)(=O)C2`, for which the inhibition was 13.1%.

As for `CC(CCN1CCC(C(O)(c2ccccc2)c2ccccc2)CC1)Oc1ccc(C(F)(F)F)cc1` (stereo not given), the inhibition was -7.91%.

For the compound `CCCC(CCC(=O)OC)(C(=O)OCC)c1csc(N)n1` (stereo not given), the inhibition is 11%.

Take `COc1cc(F)ccc1-c1cc(C(=O)NCC2CCCCC2)[nH]n1`: the inhibition was -20%.

For the compound `COc1ccc(CCOC2OC(CO)C(OC(=O)/C=C/c3ccc(O)c(OC)c3)C(O[C@H]3O[C@@H](C)[C@H](O)[C@@H](O)[C@H]3O)C2O)cc1O` (stereo not given in full), the inhibition is -2.46%.

Regarding `CC(C)CNc1cccc2c1S(=O)(=O)N(Cc1cn(Cc3ccccc3C(F)(F)F)nn1)Cc1ccccc1O2`, the inhibition is 2.85%.

Turning to `O=C(Nc1ccccc1)N1CCN(Cc2nc3ccccc3c(=O)[nH]2)CC1`, the inhibition is -10.6%.

Consider `Cn1c(Nc2ccccc2)cc(=O)n(C)c1=O`, for which the inhibition is -0.54%.

Consider `COc1ccc(CN2C(=O)N3Cc4cc(OC)ccc4C3CS2(=O)=O)cc1` (stereo not given), for which the inhibition was 15.8%.

For `C=CCN1[C@@H](Cc2ccccc2)COc2cccc(N3CCSCC3)c2S1(=O)=O`, the inhibition is 10.1%.

`O=C(NC1CCCCN(Cc2cccc(C(F)(F)F)c2)C1=O)c1ccccc1I` (stereo not given): the inhibition was 18.9%.

Take `CN(C)S(=O)(=O)c1ccc(NC(=O)COC(=O)Cn2[nH]c(=O)c3ccccc3c2=O)cc1`: the inhibition is 10.7%.

On to `COCCn1c(C)cc(C(=O)COC(=O)CNC(=O)c2ccco2)c1C`, for which the inhibition was -9.66%.

In the case of `CCOc1ccc(NC(=S)NC(=O)/C=C/c2ccc(OC)cc2)c([N+](=O)[O-])c1`, the inhibition is 95.6% (active).

Take `CC1(C)Cc2c(sc3nc(SCC(=O)NCc4ccccc4)n(-c4ccccc4)c(=O)c23)CS1`: the inhibition is -9.11%.

For `CCOC(=O)C1C(=O)C=C(c2ccc(OC)cc2)CC1c1ccco1` (stereo not given), the inhibition was -4.74%.

As to `CC(OC(=O)CN1C(=O)C2CCCCC2C1=O)C(=O)Nc1ncc(Cl)cc1Cl` (stereo not given), the inhibition is 1.55%.

With `COc1cccc(N(C)C(=O)[C@@H](C)[C@@H](O)c2ccc3ccccc3c2)c1`, the inhibition is -32.8%.

As for `COc1cccc(NC(=O)C2(C)CCN2Cc2ccccc2Cl)c1` (stereo not given), the inhibition is -0.04%.

With `COc1ccc2cc(C(=O)O)n(CC(=O)c3ccccc3)c2c1`, the inhibition was -12.1%.

With `CN(CCC(=O)Nc1cc(S(=O)(=O)N(C)C)ccc1Cl)CC(=O)Nc1ccc(F)cc1`, the inhibition was -17.9%.

With `CCOc1ccc(S(=O)(=O)NCCCn2ccnc2)cc1NC(C)=O`, the inhibition was 12.2%.

On to `COc1ccc(/C=C/C(=O)NC(=S)N2CCCC(C(N)=O)C2)cc1` (stereo not given), for which the inhibition was -8.4%.

In the case of `O=C(NC(=S)N1CCN(Cc2ccccc2)CC1)c1ccccc1`, the inhibition was -12.4%.

With `Clc1ccc(Cl)c(Oc2ccc(Oc3nc(Cl)ccc3Cl)cc2)n1`, the inhibition is -10%.

Take `O=C(NCc1nnc(SCC(=O)N2CCCCCC2)o1)c1ccc(F)cc1`: the inhibition was -14.4%.

With `Cc1sc2nc(SCC(=O)c3ccc(O)c(O)c3)n(Cc3ccco3)c(=O)c2c1C`, the inhibition was 8.73%.

`C[C@@H]1ON(C)[C@H]2C[C@H]3c4[nH]c5cccc(-c6ccc7c(c6)OCO7)c5c4CCN3C[C@@H]12`: the inhibition is -21%.

For the compound `Cc1nnc(SCC(=O)N2c3ccccc3C(C)(c3ccc(Cl)cc3)CC2(C)C)s1` (stereo not given), the inhibition is -11.4%.

With `Cc1csc(NC(=O)CN2CCCCCC2)n1`, the inhibition is -13.9%.

For the compound `CC1=CC(C)(C)Nc2ccc(OC(=O)CN3C(=O)C4CCCCC4C3=O)cc21` (stereo not given), the inhibition is 52.7% (active).

As to `CCOC(=O)C1CCCN(C(=O)c2cccc3ccccc23)CC1` (stereo not given), the inhibition is 7.84%.

On to `N=c1n(CCc2ccccc2)c2ccccc2n1Cc1ccccc1F`, for which the inhibition was 2.8%.

With `O=C(COC(=O)c1cnccn1)Nc1ccc(Cl)cc1C(F)(F)F`, the inhibition was -47.6%.

Take `CCNC(=S)N1CCC(c2nc3cc(C)c(C)cc3[nH]2)CC1`: the inhibition is -32.6%.

Consider `CCOC(=O)[C@]12CCCCC/C=C\1N(Cc1ccc(OC)cc1)C(=O)[C@H]2CC(=O)NCc1ccc(C)o1`, for which the inhibition is -22.3%.

Consider `Cc1ccc(C(=O)N(Cc2ccccn2)CC2CCCO2)cc1` (stereo not given), for which the inhibition is -16.2%.

In the case of `Cc1sc2ncn(CC(=O)NCCCC(=O)NCc3ccc(F)cc3)c(=O)c2c1C`, the inhibition was -10.8%.

As for `Cc1[nH]n(C(N)=S)c(=O)c1N=Nc1ccc(Cl)cc1Cl`, the inhibition was -13.3%.

In the case of `OCC[C@H]1C[C@H](O)[C@@H](O)[C@]2(CCc3ccccc3O2)O1`, the inhibition was 3.27%.

Consider `CCOC(=O)c1sc(N)c(C#N)c1COC(=O)C1=COCCO1`, for which the inhibition is 7.27%.

`COc1ccc(C(C#N)=C2C=CC(=NO)c3ccccc32)cc1`: the inhibition is 23.7%.

For the compound `O=C(CCS(=O)(=O)c1ccccc1)Nc1ccc(Cl)c(Cl)c1`, the inhibition is -2.79%.

`CC1CCC2(CC1)NC(=O)N(CC(=O)NCc1ccco1)C2=O` (stereo not given): the inhibition was -29.4%.

`CCC(C)(C)c1ccc(Oc2ccc(NC(=O)COC(=O)C3=COCCO3)cc2)cc1`: the inhibition is 56.6% (active).

As to `COc1ccc(-c2cc(-c3nnc(SCc4ccc([N+](=O)[O-])cc4)n3N)[nH]n2)cc1`, the inhibition was -26.2%.

Take `CC(C)N1CCCCC(NC(=O)c2ccc3ccccc3c2)C1=O` (stereo not given): the inhibition was -10%.

Take `O=C(C1CCN(S(=O)(=O)c2ccccc2)CC1)N1CCN(C2CCCCC2)CC1`: the inhibition is 14.3%.

Turning to `O=C(CSc1nc2ccccc2n1Cc1ccccc1)NNC(=S)Nc1ccccc1`, the inhibition is 4.68%.

With `CN1CCCCC(NC(=O)C(C)(C)C)C1=O` (stereo not given), the inhibition was -8.4%.

For `COCCC(=O)Nc1ccc2c(c1)CN(C(=O)CCOC)CC2`, the inhibition is 9.25%.

For `Cc1cc(C(=O)COC(=O)CNC(=O)c2ccc(F)cc2)c(C)n1Cc1ccco1`, the inhibition is -4.87%.

Consider `O=C(Nc1ccc(N2CCCCC2)cc1)c1cc(S(=O)(=O)N2CCOCC2)ccc1F`, for which the inhibition is 10.1%.

For `CC(C)CNc1cccc2c1S(=O)(=O)N(Cc1cn(Cc3ccc(Cl)cc3)nn1)Cc1ccccc1O2`, the inhibition is 26.6%.

`Cc1ccccc1NC(=O)c1nn(-c2ccc(F)c(F)c2)ccc1=O`: the inhibition is 1.35%.

On to `COc1ccc(Nc2ncnc3ccc(Br)cc23)c(OC)c1`, for which the inhibition is 86.6% (active).

Turning to `O=C(Nc1nc2ccc(Cl)cc2s1)c1cc(-c2ccc(Cl)cc2)nc2ccccc12`, the inhibition is -2.88%.

Turning to `C/C=C/c1ccc(OCC(O)CN2CCCCCCC2)c(OC)c1` (stereo not given), the inhibition is 11.7%.

Turning to `C=CCN1C(=O)[C@H](CC(=O)NCCCN2CCCC2=O)[C@@]2(C(=O)OCC)CCCC=C12`, the inhibition is -13.7%.

For the compound `Cc1ccc2nc(-c3ccccc3)c(CC3CCCCC3)n2c1`, the inhibition was -25.6%.

Consider `O=C(O)C1C2C=CC(C2)C1C(=O)N1CCN(CCO)CC1` (stereo not given), for which the inhibition is -0.51%.

As for `O=C1NC(c2ccccc2)CCC1(Cl)Cl` (stereo not given), the inhibition was -13.7%.

Regarding `O=C1N=C2SCCN2/C1=C\c1c(Cl)cccc1Cl`, the inhibition was 4.12%.

Take `CC(=O)Nc1ccc(S(=O)(=O)Nc2ccc(N3CCCCC3)cc2)cc1`: the inhibition was 63.2% (active).

`CCCOc1ccc(F)cc1-c1cc(C(=O)Nc2ccc(F)cc2)[nH]n1`: the inhibition is 0.04%.

With `Cc1cc(OCCCC(=O)NCCN2C(=O)S/C(=C\c3cccnc3)C2=O)ccc1Cl`, the inhibition was -14.1%.

Take `Cc1nnnn1/C(=C\c1ccccc1)C(=O)OCC(=O)N1CC2(C)CC1CC(C)(C)C2` (stereo not given): the inhibition is 32.3%.

`OCCN1CCN(C(=S)c2ccc(-c3ccccc3)cc2)CC1`: the inhibition is 71.1% (active).

As to `CCOC(=O)c1ccccc1NS(=O)(=O)c1c(C)nc2sccn2c1=O`, the inhibition is -4.6%.

For the compound `CCOC(=O)[C@]12CCCC=C1N(Cc1ccc(OC)cc1)C(=O)[C@@H]2CC(=O)NCc1cccs1`, the inhibition was 7.23%.

Take `COCc1[nH]nc2c1C(c1ccccc1)N(c1ccccc1)C2=O` (stereo not given): the inhibition was 13.8%.

`CC(=O)C1=C(C)N(Cc2ccccc2)C(=S)NC1c1cccc(Br)c1` (stereo not given): the inhibition was -0.56%.

As for `CC1(C)CC(N2CCN(C(c3ccccc3)c3ccccc3)CC2)=CC(=[N+]2CCCCC2)C1`, the inhibition was 24.5%.

Turning to `c1csc(-c2nnc(SCc3nc4ccccc4[nH]3)o2)c1`, the inhibition was 4.24%.

For `Cc1cccc(Nc2nc3c(S(=O)(=O)c4ccccc4)nnn3c3ccccc23)c1C`, the inhibition was 6.13%.

`COc1ccc(-n2c(SCC(=O)Nc3ccc(C)c(Cl)c3)nc3ccccc3c2=O)cc1`: the inhibition was -1.63%.

`O=C(CSc1nnc(-c2ccccc2)n1Cc1ccco1)Nc1ccccc1-c1ccccc1`: the inhibition was -16.5%.

Take `COCCCNC(=O)C[C@H]1C[C@@]2(C(=O)OC)C(=C[C@H](C(C)(C)C)O[C@@H]2C)N(Cc2ccc(Cl)cc2Cl)C1=O`: the inhibition was 16.8%.

The inhibition is the relative decrease from the control value, in per cent.

The values are drawn from PubChem BioAssay AID651957 (The Scripps Research Institute Molecular Screening Center, 2012).
